# “And” between values parts separate entries of the source, which are not always exact repeats. Equal values may be shown once. Results filed as inconclusive are left out. More than one record can exist for a structure, and the calls need not agree. The source made the active and inactive calls. The call rests on the fitted dose curve; in most records, active means well fitted inhibition curve with a large enough effect; inconclusive means small, poorly fitted or top-dose-only effect; inactive means flat fitted curve, though single readings scatter.
# Test: P-glycoprotein substrates identified in KB-8-5-11 adenocarcinoma cell line, qHTS therapeutic library screen (AID 1346987); further: nearly all actives have a fitted effect of over 65% in size
# Details: KB-8-5-11 (P-gp overexpressing) viability, CellTiter-Glo, 72 h; series mostly up to 44.5 µM; activity change, negative = cytotoxicity: at the top concentration
# Source text: The ATP-binding cassette transporters P-glycoprotein (P-gp) is known to limit brain penetration of many chemotherapy drugs. […] As such, we developed a high-throughput screen (HTS) to identify substrates of P-gp from a series of chemical libraries including the National Center for Advancing Translational Sciences Pharmaceutical Collection NPC, 2,816 compounds), testing a total of 10,804 compounds, most of which have known mechanisms of action. We used the CellTiter-Glo viability assay to test library compounds against the parental KB-3-1 human cervical adenocarcinoma cell line and the colchicine-selected sub-line KB-8-5-11 that over-expresses P-gp. KB-8-5-11 cells were also tested in the presence of a P-gp inhibitor (tariquidar) to assess reversability of transporter-mediated resistance. Of the tested compounds, a total of 90 P-gp substrates were identified including 55 newly identified P-gp substrates. Substrates were confirmed using an orthogonal killing assay against HEK-293 cells transfected with P-gp. As exemplars, we confirmed that […] (cyclin-dependent kinase inhibitor); AT9283, (Janus kinase 2/3 inhibitor); ispinesib (kinesin spindle protein inhibitor); gedatolisib (PKI-587, phosphoinositide 3-kinase/mammalian target of rampamycin inhibitor); GSK-690693 (AKT inhibitor); and KW-2478 (heat shock protein 90 inhibitor) were substrates , and direct ATPase stimulation was assessed. ABCG2 was also found to confer high levels of resistance to AT9283, GSK-690693 and gedatolisib, while ispinesib, AT7519 and KW-2478 were weaker substrates.
# The HeLa derivative cell line, KB-3-1, and its colchicine-selected, P-gp-overexpressing subline, KB-8-5-11 were maintained in DMEM with 10% FCS and Pen/Strep with glutamine at 37 degree C in 5% CO2. For KB-8-5-11 cells, colchicine was added to the medium at a concentration of 100 ng/mL. HEK-293 cells transfected with empty vector (pcDNA) or vector containing human ABCB1 (MDR-19) or ABCG2 (R-5) have been described previously (Robey, Lin, Qiu, Chan & Bates, 2011) and were maintained in EMEM supplemented with 10% FCS, Pen/Strep and glutamine with 2 mg/ml G418 to select for the expression of the transporter. Cultures were confirmed to be free of mycoplasma infection using the MycoAlert Mycoplasma Detection Kit (Lonza, Walkersville, MD). For the screen, assay medium was identical to culture medium except for KB-8-5-11 where colchicine was excluded from the medium.
# All cell lines were plated into 1536-well plates at 500 cells/well in 5 uL media. Compounds were then pinned in dose-response using a 1536-head pin tool (Kalypsis, San Diego, CA) and plates were incubated at 37 degree C in 5% CO2 for an additional 72 h. CellTiter-Glo reagent (Promega) was dispensed into the wells, incubated for 5 min and luminescence was read on a ViewLux instrument (Perkin-Elmer). Cytotoxic compounds were defined as those that yielded a curve class of -1.1, -1.2, -2.1, -2.2, -2.3, or -2.4, a maximum response of >50% and an AC50 of < 10 uM. Cherry-picked hits from screening analysis were tested with both the KB pair of cell lines, and the pcDNA (empty vector control) and MDR-19 (P-gp overexpressing) pair were tested, in the absence and presence of tariquidar.
# On the % scale 0 is the no-effect control and ±100 the full control effect; potency means the concentration at half of the fitted maximal effect.
SMILES,outcome,"activity change, negative = cytotoxicity",Potency
CCOC1OC(=O)C[C@H]1NC(=O)[C@@H]1CCCN1C(=O)[C@@H](NC(=O)c1ccc(N)c(Cl)c1)C(C)(C)C (stereo not given in full),inactive,,
NS(=O)(=O)c1ccc(NC2=CC(=O)c3ccccc3C2=O)cc1,,-22.4% (inactive),
CC[C@]1(O)C[C@@H]2CN(CCc3c([nH]c4ccccc34)[C@@](C(=O)OC)(c3cc4c(cc3OC)N(C=O)[C@@H]3C45CCN4CC=C[C@](CC)([C@H]45)[C@@H](OC(C)=O)[C@]3(O)C(=O)OC)C2)C1 (stereo not given in full),,-41.3% (inactive),
COCCOc1nc(-c2ccc(Cl)c(Cl)c2)n(-c2ccc(NC(=O)CCl)cc2)n1,,,inactive and 14.6 µM (active)
COc1ccc(Cc2ccc(NC(N)=O)cc2)cc1-c1cccc(Cl)c1,,-14% (inactive),
O=C(O)CCc1nc(-c2ccccc2)c(-c2ccccc2)o1,,,inactive
CN1CCN(CCOc2cc(OC3CCOCC3)c3c(Nc4c(Cl)ccc5c4OCO5)ncnc3c2)CC1,,-13% (inactive),
CC(=O)O[C@]1(C(C)=O)CC[C@@H]2[C@@H]3C[C@H](C)C4=CC(=O)CC[C@]4(C)[C@H]3CC[C@@]21C,inactive,,
CN1[C@@H]2CCC[C@@H]1CC(NC(=O)c1nn(C)c3ccccc13)C2 (stereo not given in full),,-10.4% (inactive),
O=c1cc(-c2ccccc2)oc2cc(O)c(O)c(O)c12,,0.789% (inactive),
Cc1ccc(C(C)(O)c2nc3ccccc3s2)c(C)c1 (stereo not given),,0.611% (inactive),
NC(=O)c1cccc(-c2cc(Nc3ccc(OC(F)(F)F)cc3)ncn2)c1,,-22.4% (inactive),
CC[C@@H]1C=C(C)C[C@H](C)C[C@H](OC)[C@H]2O[C@@](O)(C(=O)C(=O)N3CCCC[C@@H]3C(=O)O[C@H](C(C)=C[C@@H]3CC[C@H](Cl)[C@H](OC)C3)[C@H](C)[C@@H](O)CC1=O)[C@H](C)C[C@H]2OC,,-9.66% (inactive),
Nc1ncnc2c1ncn2[C@@H]1O[C@@H](CO)[C@H](O)[C@H]1O,inactive,,
CC(C)(C)c1ccc(C(O)CCCN2CCC(C(O)(c3ccccc3)c3ccccc3)CC2)cc1 (stereo not given),,,13 µM (active) and 18.4 µM (active)
O=C(O)c1c(Cl)c(Cl)c(Cl)c(Cl)c1-c1c2cc(I)c(=O)c(I)c-2oc2c(I)c(O)c(I)cc12,,-25.4% (inactive),
O=C(NCc1ccccc1)c1csc(Nc2ccncn2)n1,,-2.97% (inactive),
O=C1NCC2(CCN(CCc3ccccc3)CC2)O1,,16.9% (inactive),
Cc1c(NC(=O)c2ccc(C(C)(C)C)cc2)cccc1-c1cn(C)c(=O)c(Nc2ccc(C(=O)N3CCOCC3)cc2)n1,,-0.372% (inactive),
COc1ccc(-n2c(C)c([N+](=O)[O-])c3ccc(O)cc32)cc1,,2.7% (inactive),

SMILES,outcome,"activity change, negative = cytotoxicity",Potency
O=C1c2c(O)cc(O)cc2O[C@H](c2cc(O)c(O)c(O)c2)[C@H]1O,,3.23% (inactive),
C=C1C(=O)OC2C=C(C)CCC=C(C)CCC12 (stereo not given),,6.93% (inactive),
CCOc1ccc(Nc2nc(-c3c(C)nc4ccccn34)cs2)cc1,,,1 nM (active) and 36.6 nM (active)
O=C(Nc1cc(Cl)cc2c1[nH]c1cnccc12)c1cccnc1,,,inactive
CC1(C)CCC(CN2CCN(c3ccc(C(=O)NS(=O)(=O)c4ccc(NCC5CCOCC5)c([N+](=O)[O-])c4)c(Oc4cnc5[nH]ccc5c4)c3)CC2)=C(c2ccc(Cl)cc2)C1,inactive,,
CNC(=O)c1ccc2cc(C3(O)CCn4cncc43)ccc2c1 (stereo not given),,,inactive
COc1ccc2c3c1OC1C[C@@H](O)C=C[C@@]31CCN(C)C2 (stereo not given in full),inactive,,
O=C1c2ccccc2-[n+]2ccc3c([nH]c4ccccc43)c21,,,3.32 µM (active)
CC1(C)CCC2=C(O1)c1ccccc1C(=O)C2=O,,-10.5% (inactive),
NC(CO)(CO)CCc1ccc(Sc2cccc(OCc3ccccc3)c2)cc1Cl,,,20.9 µM (active)
COC[C@@H](c1ccc(C(F)(F)F)cc1)N1CCN(C2(C)CCN(C(=O)c3c(C)ncnc3C)CC2)C[C@H]1C,,5.37% (inactive),
CCOC(=O)C1=C(N)Oc2ccc(Br)cc2C1C(C#N)C(=O)OCC (stereo not given),,,inactive
CC(C)=CC[C@@H](O)C1=CC(=O)c2c(O)ccc(O)c2C1=O,inactive,,
O=C1C[C@@H](c2ccc(O)cc2)Oc2cc(O)cc(O)c21,,-3.25% (inactive),
CN(C[C@@H]1COCCO1)S(=O)(=O)Nc1ccc2ccc3ncc(-c4cnn(C)c4)cc3c(=O)c2c1,,,18.7 µM (active) and 18.4 µM (active)
CCn1c(C(=O)N(C2CC2)C2CC2)cc2c3c(ncn3C)c(Nc3cc(C)n(C)n3)nc21,,-7.78% (inactive),
CC(C)(C)Cn1c(N)nc2ccc(-c3[nH]c(C(C)(C)C)nc3-c3ccc(F)cc3)nc21,,,20.9 µM (active) and 23.1 µM (active)
CC(C)NCC(O)COc1cccc2[nH]ccc12 (stereo not given),,,inactive
O=c1cc(-c2ccccc2)oc2cc(O)cc(O)c12,,-8.46% (inactive),
CC1(C)CCC[C@@]2(C)[C@@H]1CC[C@@]1(C)OC(=O)C[C@H]21,,5.11% (inactive),

# Source: PubChem BioAssay (NCATS)
